# Laboratory results as given in ChEMBL document CHEMBL3988442, “University of Dundee, Small-Polar-MMV Screening Library” (2021).
# For some assays here: Potency and affinity values are given separately.
# Assays:
# Set-up in all cases: scale not given: direction of the effect not stated beside the values
# [1] = target: Protein translocase subunit SecA (Escherichia coli (strain K12)) (UniProt P10408); test: Assay to Identify E. coli SecA ATPase Inhibitors; type: functional; details: 30 µM
# [2] = target: T1, Ubiquitin-activating enzyme e1, putative (Leishmania donovani (strain BPK282A1)) (UniProt E9BSI1); test: Leishmania donovani Ubiquitin Activating Enzyme (LdE1); type: functional; details: 30 µM
# T1 sequence (whole entry): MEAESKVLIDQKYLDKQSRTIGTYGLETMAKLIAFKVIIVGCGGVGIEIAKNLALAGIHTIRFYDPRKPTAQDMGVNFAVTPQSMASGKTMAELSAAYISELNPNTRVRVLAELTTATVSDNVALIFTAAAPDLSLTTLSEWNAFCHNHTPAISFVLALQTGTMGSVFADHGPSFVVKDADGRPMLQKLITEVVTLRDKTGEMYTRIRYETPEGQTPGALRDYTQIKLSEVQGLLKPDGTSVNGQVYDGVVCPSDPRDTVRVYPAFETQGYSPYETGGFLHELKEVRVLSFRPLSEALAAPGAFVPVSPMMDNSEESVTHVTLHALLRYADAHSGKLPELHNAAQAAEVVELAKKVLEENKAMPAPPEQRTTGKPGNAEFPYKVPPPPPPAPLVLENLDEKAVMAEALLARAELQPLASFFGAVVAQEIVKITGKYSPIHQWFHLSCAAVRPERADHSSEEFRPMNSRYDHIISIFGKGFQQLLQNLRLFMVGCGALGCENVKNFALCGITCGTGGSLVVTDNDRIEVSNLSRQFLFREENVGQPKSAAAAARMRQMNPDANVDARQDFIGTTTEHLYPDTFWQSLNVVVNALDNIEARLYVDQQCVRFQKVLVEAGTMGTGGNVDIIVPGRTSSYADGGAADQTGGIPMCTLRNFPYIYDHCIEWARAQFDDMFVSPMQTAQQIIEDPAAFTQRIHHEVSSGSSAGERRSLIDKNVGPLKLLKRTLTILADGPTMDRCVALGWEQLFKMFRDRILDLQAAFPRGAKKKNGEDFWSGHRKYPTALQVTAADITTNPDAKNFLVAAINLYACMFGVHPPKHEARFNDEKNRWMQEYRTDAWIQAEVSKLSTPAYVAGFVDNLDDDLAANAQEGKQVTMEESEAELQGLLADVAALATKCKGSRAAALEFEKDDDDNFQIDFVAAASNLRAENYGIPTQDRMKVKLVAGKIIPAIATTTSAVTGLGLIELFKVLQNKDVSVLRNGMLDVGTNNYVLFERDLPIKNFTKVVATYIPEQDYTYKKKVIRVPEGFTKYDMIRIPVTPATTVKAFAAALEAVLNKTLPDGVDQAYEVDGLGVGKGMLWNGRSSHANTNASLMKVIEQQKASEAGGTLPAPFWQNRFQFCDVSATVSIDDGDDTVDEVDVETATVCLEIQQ
# [3] = target: AMP-activated protein kinase, AMPK (Homo sapiens) (UniProt P54646+O43741+P54619+Q9UGJ0+Q9Y478+Q13131+Q9UGI9); test: AMP-dependent Kinase enzyme assay. An in vitro enzyme assay that detects ADP turnover that is directly proportional to AMPK activity. This uses naive AMPK that is activated during the assay with MK-8722; type: functional; details: 30 µM
# [4] = target: Sialic acid-binding Ig-like lectin 9 (Homo sapiens) (UniProt Q9Y336); test: Hs-Siglec9 ALPHAscreen SOP 20170721; details: 10 µM
# Chain of Sialic acid-binding Ig-like lectin 9 (Homo sapiens) (Q9Y336 whole entry): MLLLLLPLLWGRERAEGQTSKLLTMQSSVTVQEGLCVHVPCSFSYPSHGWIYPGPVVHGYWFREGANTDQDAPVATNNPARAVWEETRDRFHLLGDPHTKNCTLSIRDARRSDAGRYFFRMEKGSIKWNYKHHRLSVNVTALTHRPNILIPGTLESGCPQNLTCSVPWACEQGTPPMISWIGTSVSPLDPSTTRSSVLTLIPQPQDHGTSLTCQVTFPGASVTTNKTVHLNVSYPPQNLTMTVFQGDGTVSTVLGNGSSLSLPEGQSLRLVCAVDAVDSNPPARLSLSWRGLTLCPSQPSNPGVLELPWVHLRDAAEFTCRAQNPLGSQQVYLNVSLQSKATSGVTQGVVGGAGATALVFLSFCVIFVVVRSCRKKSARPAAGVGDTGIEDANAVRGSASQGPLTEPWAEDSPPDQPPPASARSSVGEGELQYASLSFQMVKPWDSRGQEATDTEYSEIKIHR
# Trypanosoma cruzi = test: Trypanosoma cruzi phosphomannomutase and mannose-1-phosphate guanylyltransferase assay; type: functional; details: 10 µM
# [5] = target: T2, Arginase-2, mitochondrial (Homo sapiens) (UniProt P78540); test: in vitro enzyme assay to detect the production of urea directly proportional to the activity of Arginase II; type: functional; details: 33.3 µM; further: in the data most compounds retested in dose-response had high values
# T2 sequence (whole entry): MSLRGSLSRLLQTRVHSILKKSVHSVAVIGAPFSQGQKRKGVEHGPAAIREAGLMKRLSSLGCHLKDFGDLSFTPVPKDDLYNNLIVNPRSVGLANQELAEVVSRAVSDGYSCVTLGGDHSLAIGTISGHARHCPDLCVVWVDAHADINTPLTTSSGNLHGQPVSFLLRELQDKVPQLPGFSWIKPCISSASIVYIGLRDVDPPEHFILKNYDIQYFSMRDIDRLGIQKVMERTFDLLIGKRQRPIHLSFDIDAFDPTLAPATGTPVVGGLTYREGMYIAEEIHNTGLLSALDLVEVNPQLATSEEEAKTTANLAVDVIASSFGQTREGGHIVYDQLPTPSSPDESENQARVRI
# [6] = target: T3, Proteasome subunit beta (Trypanosoma cruzi) (UniProt O96673); test: Trypanosoma cruzi proteasome chymotrypsin-like activity (TcProtChymo) assay.; further: in the data most compounds retested in dose-response had high values; type: functional; details: 9.37 µM
# T3 sequence (whole entry): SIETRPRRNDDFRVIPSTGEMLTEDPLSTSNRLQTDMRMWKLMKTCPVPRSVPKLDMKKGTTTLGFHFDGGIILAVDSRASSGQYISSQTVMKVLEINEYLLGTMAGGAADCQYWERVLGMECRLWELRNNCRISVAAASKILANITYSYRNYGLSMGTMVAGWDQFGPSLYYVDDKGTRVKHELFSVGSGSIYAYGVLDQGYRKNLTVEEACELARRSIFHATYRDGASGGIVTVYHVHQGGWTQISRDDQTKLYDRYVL
# Homo sapiens = organism: Homo sapiens; test: To identify inhibition of the IFN signalling (Jak-Stat) pathway via expression of an eGFP reporter gene under the control of an IFN-stimulated response element (ISRE) containing MxA promoter.; type: functional; details: 30 µM
# [7] = target: T4, Tyrosyl-tRNA synthetase, putative (Trypanosoma cruzi (strain CL Brener)) (UniProt Q4DSP6); test: Trypanosoma cruzi tyrosyl tRNA synthetase (TcYRS) _High Tyrosine SOP; type: functional; details: 30 µM; further: in the data most compounds retested in dose-response had high values
# T4 sequence (whole entry): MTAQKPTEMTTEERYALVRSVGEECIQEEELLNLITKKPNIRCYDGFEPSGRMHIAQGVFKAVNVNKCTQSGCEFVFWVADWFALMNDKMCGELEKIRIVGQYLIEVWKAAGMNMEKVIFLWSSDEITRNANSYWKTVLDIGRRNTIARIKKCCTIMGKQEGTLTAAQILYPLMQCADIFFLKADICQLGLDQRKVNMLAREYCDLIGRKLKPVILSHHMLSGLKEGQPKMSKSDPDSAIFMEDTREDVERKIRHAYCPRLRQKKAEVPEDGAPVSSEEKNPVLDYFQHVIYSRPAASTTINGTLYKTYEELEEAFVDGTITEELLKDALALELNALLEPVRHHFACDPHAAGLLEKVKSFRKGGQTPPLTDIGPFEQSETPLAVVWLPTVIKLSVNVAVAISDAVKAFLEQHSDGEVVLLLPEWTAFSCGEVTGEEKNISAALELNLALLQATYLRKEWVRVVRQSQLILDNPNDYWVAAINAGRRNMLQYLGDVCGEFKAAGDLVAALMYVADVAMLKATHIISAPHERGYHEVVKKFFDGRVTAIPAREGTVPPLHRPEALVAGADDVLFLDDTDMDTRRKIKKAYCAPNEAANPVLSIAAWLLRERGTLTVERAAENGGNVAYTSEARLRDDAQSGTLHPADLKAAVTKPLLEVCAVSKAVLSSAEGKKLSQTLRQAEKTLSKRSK
# [8] = target: T4, Tyrosyl-tRNA synthetase, putative (Trypanosoma cruzi (strain CL Brener)); test: Trypanosoma cruzi tyrosyl tRNA synthetase (TcYRS) SOP; type: functional; details: 30 µM
# [9] = target: Chromo domain-containing protein 1 (Saccharomyces cerevisiae (strain ATCC 204508 / S288c) (Baker's yeast)) (UniProt P32657); test: ScCHD-1 Enzyme Inhibition Assay; type: functional; details: 30 µM; further: in the data most compounds retested in dose-response had high values
# Chain of Chromo domain-containing protein 1 (Saccharomyces cerevisiae (strain ATCC 204508 / S288c) (Baker's yeast)) (P32657 whole entry, the tested form may be a part): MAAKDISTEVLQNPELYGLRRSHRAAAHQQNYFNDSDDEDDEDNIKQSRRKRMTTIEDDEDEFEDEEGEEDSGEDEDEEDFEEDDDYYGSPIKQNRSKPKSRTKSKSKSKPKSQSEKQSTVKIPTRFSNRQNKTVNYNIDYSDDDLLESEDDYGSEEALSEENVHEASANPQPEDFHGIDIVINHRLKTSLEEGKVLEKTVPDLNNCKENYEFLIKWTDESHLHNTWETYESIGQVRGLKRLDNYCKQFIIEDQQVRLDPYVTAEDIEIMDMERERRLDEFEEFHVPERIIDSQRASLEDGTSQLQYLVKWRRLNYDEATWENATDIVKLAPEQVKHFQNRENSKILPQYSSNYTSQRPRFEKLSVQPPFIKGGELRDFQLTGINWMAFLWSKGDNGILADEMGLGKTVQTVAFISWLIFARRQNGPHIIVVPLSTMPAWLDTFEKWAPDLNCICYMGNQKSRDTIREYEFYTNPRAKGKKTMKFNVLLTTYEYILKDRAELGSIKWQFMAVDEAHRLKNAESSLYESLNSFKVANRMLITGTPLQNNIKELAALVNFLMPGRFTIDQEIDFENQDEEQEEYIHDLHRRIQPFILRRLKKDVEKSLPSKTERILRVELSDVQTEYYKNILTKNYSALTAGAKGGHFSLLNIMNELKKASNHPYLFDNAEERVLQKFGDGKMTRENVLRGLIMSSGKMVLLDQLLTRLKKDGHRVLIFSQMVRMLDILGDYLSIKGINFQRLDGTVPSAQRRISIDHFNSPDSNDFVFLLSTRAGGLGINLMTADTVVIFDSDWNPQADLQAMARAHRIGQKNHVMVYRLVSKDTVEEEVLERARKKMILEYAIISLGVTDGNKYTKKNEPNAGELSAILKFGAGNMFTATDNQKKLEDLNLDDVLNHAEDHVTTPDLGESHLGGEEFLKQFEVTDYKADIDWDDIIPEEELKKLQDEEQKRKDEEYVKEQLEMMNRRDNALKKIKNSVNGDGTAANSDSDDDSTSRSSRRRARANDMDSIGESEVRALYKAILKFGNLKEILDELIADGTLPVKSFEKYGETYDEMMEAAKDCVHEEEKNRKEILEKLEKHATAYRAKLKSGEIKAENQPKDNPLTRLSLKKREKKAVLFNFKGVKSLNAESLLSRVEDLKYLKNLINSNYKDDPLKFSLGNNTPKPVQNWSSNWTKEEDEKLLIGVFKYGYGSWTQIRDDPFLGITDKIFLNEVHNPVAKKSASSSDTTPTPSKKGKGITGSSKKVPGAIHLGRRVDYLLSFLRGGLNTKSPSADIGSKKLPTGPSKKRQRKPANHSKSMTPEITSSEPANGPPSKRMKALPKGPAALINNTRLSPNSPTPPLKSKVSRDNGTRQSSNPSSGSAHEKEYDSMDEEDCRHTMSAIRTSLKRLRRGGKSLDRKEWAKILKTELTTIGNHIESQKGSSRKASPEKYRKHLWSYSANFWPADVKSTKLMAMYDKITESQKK
# Chain of Protein translocase subunit SecA (Escherichia coli (strain K12)) (P10408 whole entry): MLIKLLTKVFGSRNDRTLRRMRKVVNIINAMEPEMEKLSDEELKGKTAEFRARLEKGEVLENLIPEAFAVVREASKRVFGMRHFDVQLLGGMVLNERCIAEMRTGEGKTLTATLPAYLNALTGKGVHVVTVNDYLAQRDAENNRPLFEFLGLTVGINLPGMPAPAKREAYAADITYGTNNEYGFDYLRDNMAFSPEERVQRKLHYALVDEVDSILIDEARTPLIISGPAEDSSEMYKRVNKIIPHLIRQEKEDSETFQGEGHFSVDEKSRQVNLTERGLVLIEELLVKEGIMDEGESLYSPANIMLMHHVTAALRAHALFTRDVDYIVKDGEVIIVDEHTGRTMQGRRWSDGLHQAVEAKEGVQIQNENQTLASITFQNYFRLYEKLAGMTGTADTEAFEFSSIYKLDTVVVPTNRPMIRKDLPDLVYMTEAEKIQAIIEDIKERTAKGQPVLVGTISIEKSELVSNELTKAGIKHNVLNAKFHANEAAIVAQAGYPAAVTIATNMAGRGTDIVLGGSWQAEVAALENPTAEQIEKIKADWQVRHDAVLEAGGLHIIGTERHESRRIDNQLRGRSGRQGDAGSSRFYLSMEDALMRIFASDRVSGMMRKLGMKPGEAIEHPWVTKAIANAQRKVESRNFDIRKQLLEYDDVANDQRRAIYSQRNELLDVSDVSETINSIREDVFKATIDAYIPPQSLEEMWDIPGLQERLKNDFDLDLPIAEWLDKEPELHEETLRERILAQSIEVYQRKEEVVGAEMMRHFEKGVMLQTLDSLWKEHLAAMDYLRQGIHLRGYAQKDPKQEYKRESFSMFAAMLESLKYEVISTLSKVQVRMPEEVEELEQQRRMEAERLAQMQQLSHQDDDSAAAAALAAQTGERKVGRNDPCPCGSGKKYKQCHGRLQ
structure (smiles),measurement,setting,value
COCCC(=O)N1CCN(CCN(C)C)c2ncccc2C1,Percent Effect,[1],-3.66%
same,Percent Effect,[2],5.2%
same,Percent Effect,[3],4.52%
same,Percent Effect,[4],2.96%
same,Percent Effect,Trypanosoma cruzi,-0.492%
same,Percent Effect,[5],-2.76%
same,Percent Effect,[6],9.48%
same,Percent Effect,Homo sapiens,0.361%
same,Percent Effect,[7],4.3%
same,Percent Effect,[8],8.64%
same,Percent Effect,[9],-1.22%
CC(C)S(=O)(=O)NCC1CCCN(C(=O)c2cccnc2)C1 (stereo not given),Percent Effect,[1],-1.12%
same,Percent Effect,[2],11%
same,Percent Effect,[3],-1.03%
same,Percent Effect,[4],-2.93%
same,Percent Effect,Trypanosoma cruzi,-3.53%
same,Percent Effect,[5],0.455%
same,Percent Effect,[6],21.3%
same,Percent Effect,Homo sapiens,15%
same,Percent Effect,[7],3.23%
same,Percent Effect,[8],10%
same,Percent Effect,[9],-3.28%
CCN(CC)C(=O)CCNC(=O)N1CCC(c2ccccc2)C1 (stereo not given),Percent Effect,[1],-1.34%
same,Percent Effect,[2],0%
same,Percent Effect,[3],-3.55%
same,Percent Effect,[4],1.13%
same,Percent Effect,Trypanosoma cruzi,0.772%
same,Percent Effect,[5],-4.29%
same,Percent Effect,[6],0.172%
same,Percent Effect,Homo sapiens,15.7%
same,Percent Effect,[7],0.529%
same,Percent Effect,[8],4.88%
same,Percent Effect,[9],0.238%
CN1CCOC(CNCc2coc(-c3ccccc3)n2)C1 (stereo not given),Percent Effect,[1],0.225%
same,Percent Effect,[2],12.7%
same,Percent Effect,[3],-7.36%
same,Percent Effect,[4],-10.7%
same,Percent Effect,Trypanosoma cruzi,-5.57%
same,Percent Effect,[5],7.22%
same,Percent Effect,[6],8.6%
same,Percent Effect,Homo sapiens,24.4%
same,Percent Effect,[7],6.4%
same,Percent Effect,[8],13.9%
same,Percent Effect,[9],-5.22%
CCOCCn1nc(C)cc1C(=O)N1CC[C@](C)(O)[C@H](C)C1,Percent Effect,[1],-5.83%
same,Percent Effect,[2],5.41%
same,Percent Effect,[3],-0.231%
same,Percent Effect,[4],3.85%
same,Percent Effect,Trypanosoma cruzi,-4.25%
same,Percent Effect,[5],-1.91%
same,Percent Effect,[6],6.03%
same,Percent Effect,Homo sapiens,-3.48%
same,Percent Effect,[7],2.65%
same,Percent Effect,[8],9.76%
same,Percent Effect,[9],-1.04%
Cc1ccc(N2CCCC(NCC(=O)NC3CCOCC3)C2)nn1 (stereo not given),Percent Effect,[1],-5.04%
same,Percent Effect,[2],-3.8%
same,Percent Effect,[3],-5.1%
same,Percent Effect,[4],4.11%
same,Percent Effect,Trypanosoma cruzi,-1.13%
same,Percent Effect,[5],4.95%
same,Percent Effect,[6],3.94%
same,Percent Effect,Homo sapiens,-13.5%
same,Percent Effect,[7],0%
same,Percent Effect,[8],5.06%
same,Percent Effect,[9],-2.4%
Cc1cc(F)ccc1OC1(C(=O)O)CCN(Cc2cccnc2N)CC1,Percent Effect,[1],-6.33%
same,Percent Effect,[2],5.33%
same,Percent Effect,[3],-1.53%
same,Percent Effect,[4],2.08%
same,Percent Effect,Trypanosoma cruzi,-3.02%
same,Percent Effect,[5],-0.521%
same,Percent Effect,[6],5.93%
same,Percent Effect,Homo sapiens,0.568%
same,Percent Effect,[7],6.01%
same,Percent Effect,[8],11.1%
same,Percent Effect,[9],1.09%
COc1ccc(CCNC(=O)C2CCC(Cn3cnnn3)CC2)cc1 (stereo not given),Percent Effect,[1],-1.81%
same,Percent Effect,[2],1.33%
same,Percent Effect,[3],15.9%
same,Percent Effect,[4],3.74%
same,Percent Effect,Trypanosoma cruzi,-1.38%
same,Percent Effect,[5],-5.81%
same,Percent Effect,[6],5.18%
same,Percent Effect,Homo sapiens,-2.49%
same,Percent Effect,[7],5.29%
same,Percent Effect,[8],2.56%
same,Percent Effect,[9],-1.04%
CC(NCc1ccccc1Br)c1ccc2[nH]c(=O)[nH]c2c1 (stereo not given),Percent Effect,[1],-1.71%
same,Percent Effect,[2],-18.9%
same,Percent Effect,[3],-5.22%
same,Percent Effect,[4],10.9%
same,Percent Effect,Trypanosoma cruzi,5.19%
same,Percent Effect,[5],-0.401%
same,Percent Effect,[6],-0.18%
same,Percent Effect,Homo sapiens,25.5%
same,Percent Effect,[7],-0.493%
same,Percent Effect,[8],6.17%
same,Percent Effect,[9],-4.59%
O=C(CCc1ccc(O)cc1)N1CCC(Cc2ccc(CO)cc2)C1 (stereo not given),Percent Effect,[1],-2.29%
same,Percent Effect,[2],6.94%
same,Percent Effect,[3],21.8%
same,Percent Effect,[4],-5.94%
same,Percent Effect,Trypanosoma cruzi,-2.82%
same,Percent Effect,[5],1.32%
same,Percent Effect,[6],8.6%
same,Percent Effect,Homo sapiens,-10.8%
same,Percent Effect,[7],5.26%
same,Percent Effect,[8],12.8%
same,Percent Effect,[9],-1.12%
